Source: PubChem BioAssay (National Center for Advancing Translational Sciences (NCATS))
TGFb SMAD3 inh: qHTS for Inhibitors of TGF-b | HepG2 CAGA-GFP TGF-b/SMAD3 reporter, GFP fluorescence, 18 h; TGF-beta stimulated, 500 pg/mL final | Potency, µM (highest dose often 46.1 µM), for the others: top-dose activity, negative = inhibition, usual class: inhibitors | 410,000 compounds, 1.2% hits | AID 588855, 2011; also: potency is read from the fitted curve at half-maximal effect; % is scaled to controls: 0 for no effect and ±100 for the full control effect; nearly all actives have a fitted effect of over 65% in size
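Read-out: total well GFP (ex488/em500-530) summed from mean per-cell fluorescence. Cells: HEPG2 CAGA-GFP, 1% FBS DMEM, 18 h at 37 degrees C with 500 pg/mL final TGF-beta. Unstimulated wells served as the full-inhibition control; stimulated DMSO wells = 0%.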
HepG2 viability: qHTS for Inhibitors of TGF-b: Cytotox Counterscreen; HepG2 CAGA-GFP viability, ATP luminescence, 18 h; Potency, µM (titrated, usually from 46.1 µM), inactives show at the highest dose activity change, negative = cytotoxicity, hits mostly cytotoxic; 410,000 compounds, 0.76% hits; also: potency is read from the fitted curve at half-maximal effect
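HepG2 CAGA-GFP cells (1000/well, DMEM with 1% FBS) received compound, then TGF-beta at 500 pg/mL final, and were incubated 18 hours at 37 degrees C. Viability was read by CellTiter-Glo luminescence. Media-only wells were set as complete cell-killing and DMSO as no toxicity.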
TDP1 cell noCPT: qHTS for Inhibitors of human tyrosyl-DNA phosphodiesterase 1 (TDP1): qHTS in cells in absence of CPT; DT40 Tdp1-/- hTDP1 cells, no CPT, ATP luminescence, 48 h; Potency, µM (series often up to 46.2 µM), for inactives: top-dose activity change, negative = growth inhibition, usual class: inhibitors; 420,000 compounds, 15% hits; AID 686978, 2013; also: potency is read from the fitted curve at half-maximal effect; % is scaled to controls: 0 for no effect and ±100 for the full control effect; nearly all actives have a fitted effect of over 55% in size
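A cellular qHTS used chicken DT40 cells lacking endogenous Tdp1 but carrying stably transfected human TDP1. Compounds were applied without camptothecin, and cell growth kinetics were judged by ATP-dependent luminescence after ≥48 hr.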
IL1B secr inh: qHTS for Inhibitors of Inflammasome Signaling: IL-1-beta AlphaLISA Primary Screen; THP-1 LPS/ATP IL-1B secretion, AlphaLISA, 16 h; active compounds read low; activity change, % at 57.5 µM; 360,000 compounds, 4.7% hits; AID 743279, 2014; in the data active = activity change below about -50%; inconclusive = mostly about -30% to -49%; also: % is scaled to controls: 0 for no effect and ±100 for the full control effect
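THP-1 cells pretreated 1 hr with compounds (up to 57.5 uM final), then stimulated with LPS (250 ng/mL final) plus ATP (1.25 mM final); secreted IL-1B measured by AlphaLISA after 16 hr, decreased signal indicating inhibition.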
DT40 TDP1 CPT: qHTS for Inhibitors of human tyrosyl-DNA phosphodiesterase 1 (TDP1): qHTS in cells in presence of CPT; chicken DT40 Tdp1-/-;hTDP1 cells + 20 nM CPT, ATP luminescence, 48 h; Potency, µM (doses to about 46.2 µM), for the others: at the top dose activity change, negative = growth inhibition, hits mostly inhibitors; 420,000 compounds, 12% hits; AID 686979, 2013; also: potency is read from the fitted curve at half-maximal effect; % is scaled to controls: 0 for no effect and ±100 for the full control effect; nearly all actives have a fitted effect of over 55% in size
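Cell growth measured by CellTiter-Glo luminescence after a minimum 48 h, 37 C compound exposure with 20 nM CPT in Tdp1-knockout DT40 cells stably expressing hTDP1, seeded 400/well; qHTS titration format.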
S-ASM inh: Inhibitors of Secretory Acid Sphingomyelinase (S-ASM): qHTS. Sphingomyelin phosphodiesterase (Homo sapiens), P17405. placental ASM, HMU-PC fluorogenic substrate, 60 min. Potency, µM (titrated, usually from 57.5 µM), for the others: top-dose activity change, negative = inhibition, actives largely listed as inhibitors. 340,000 compounds, 0.006% hits. AID 504937, 2011; also: potency is read from the fitted curve at half-maximal effect
Target sequence (P17405 47-631 limits assumed): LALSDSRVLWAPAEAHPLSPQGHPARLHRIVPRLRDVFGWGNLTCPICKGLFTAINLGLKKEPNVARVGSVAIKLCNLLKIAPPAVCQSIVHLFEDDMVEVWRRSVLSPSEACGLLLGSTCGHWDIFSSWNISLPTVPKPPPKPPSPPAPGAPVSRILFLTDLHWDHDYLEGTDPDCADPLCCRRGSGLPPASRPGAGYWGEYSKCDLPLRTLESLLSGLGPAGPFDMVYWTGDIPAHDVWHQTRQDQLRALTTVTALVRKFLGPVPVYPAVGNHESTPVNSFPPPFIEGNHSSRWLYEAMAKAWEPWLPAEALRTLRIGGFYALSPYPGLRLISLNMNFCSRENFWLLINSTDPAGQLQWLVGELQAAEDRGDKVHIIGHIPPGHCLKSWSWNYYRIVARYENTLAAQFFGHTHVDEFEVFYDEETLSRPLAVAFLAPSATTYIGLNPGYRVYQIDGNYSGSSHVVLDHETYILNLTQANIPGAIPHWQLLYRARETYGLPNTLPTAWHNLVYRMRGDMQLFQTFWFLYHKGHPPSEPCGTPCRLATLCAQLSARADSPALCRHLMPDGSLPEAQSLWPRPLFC
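Fluorescence read-out (Ex 386 nm, Em 447 nm) after stopping the reaction at pH 10. Enzyme: ASM from human placenta; substrate HMU-PC0, 9 uM final; 60 min, 37 °C. Compound preincubation 10 min, ambient temperature.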
Starred values were filed as active, the others as inactive; i = inactive; ? = inconclusive; · = no result given. The list is not random: actives were taken first. Their share in the collection is about 19%. Unless noted, calls follow the shape of the dose curve; as a rule, active = well fitted curve in the direction sought with a large enough effect; inconclusive = small, poorly fitted or top-dose-only effect, or another doubt; inactive = no such curve, though single readings can be large; an effect the other way counts as inactive or inconclusive.

SMILES	TGFb SMAD3 inh	HepG2 viability	TDP1 cell noCPT	IL1B secr inh	DT40 TDP1 CPT	S-ASM inh
CCC1CCCCN1S(=O)(=O)c1ccccc1 (stereo unspecified)	-18.7%	-18.7%	?	16.6	?	0.3%
C[C@@H]1CN([C@H](C)CO)S(=O)(=O)c2ccc(Br)cc2O[C@H]1CN(C)C(=O)C1CCCCC1	27.2%	5.8%	13µM*	11.2	25.9µM*	·
OCCNc1ncnc2c1ncn2[C@H]1CN(Cc2ccc3c(c2)OCO3)C[C@@H](CO)O1	-4.6%	-14.4%	0.3%	-3.4	-12.6%	·
CN(CC(=O)Nc1ccc(F)c(F)c1F)C(=O)CCc1nc2sc3c(c2c(=O)[nH]1)CCCC3	5.1%	0.8%	?	31.3	-0.9%	14.1%
CC(C)OCCCn1c(=O)c2ccccc2n2c(-c3cc(Cl)ccc3O)nnc12	-22.4%	-21.8%	18.4µM*	·	?	·
CCN1C(=O)c2ccccc2Sc2ccc(C(=O)NCCC(C)C)cc21	0.0%	-6.6%	-24.0%	-11.9	2.3%	-3.0%
OC[C@@H]1CN(Cc2ccc3c(c2)OCO3)C[C@H](n2cnc3c(NC4CCCC4)ncnc32)O1	13.0%	-3.1%	?	-71.9*	?	·
O=C(c1ccc2c(c1)N(Cc1ccc(Cl)cc1)C(=O)c1ccccc1S2(=O)=O)N1CCN(c2ccccn2)CC1	0.0%	-38.1%	23.1µM*	·	16.4µM*	·
CCn1c(N2CCN(C(=S)Nc3ccc(OC)cc3)CC2)nc2ccccc21	-23.0%	-0.6%	14.6µM*	-19.9	14.6µM*	-2.5%
CCOc1cc(/C=C2/C(=O)ON=C2C)ccc1OCc1ccccc1F	?	15.8µM*	?	-100.1*	?	-2.2%
O=C(/C=C/c1c(Cl)nc2ccccn12)N1CCN(c2ccccc2F)CC1	6.1%	7.7%	23.1µM*	-21.4	-19.3%	1.2%
CCOC(=O)c1ccc(Nc2nc(C)cc(C)n2)cc1	9.1%	3.7%	-18.4%	-0.2	-3.1%	-0.7%
COc1ccc(-c2ncccc2OC(=O)C23CC4CC(CC(C4)C2)C3)cc1	0.0%	5.2%	23.1µM*	14.5	18.4µM*	0.7%
CC(CC(=O)Nc1ccc2c(c1)c(=O)n(C)n2Cc1ccc(Cl)cc1)C(F)(F)F (stereo unspecified)	-22.6%	-16.4%	9.2µM*	-16.6	?	·
CCOc1ccccc1NC(=O)CN1C(=O)COc2ccc(S(=O)(=O)Nc3ccccc3)cc21	?	-10.9%	18.4µM*	·	16.4µM*	·
COc1ccc(OC)c(S(=O)(=O)NCCCN2CCOCC2)c1	4.1%	-16.5%	-1.9%	-10.2	-7.6%	7.6%
CC(=O)Nc1ccc2nc(-c3cccn3C)[nH]c2c1	4.9%	1.5%	-3.3%	-12.8	-19.8%	7.7%
COc1cc2nc(N3CCNCC3)nc(N)c2cc1OC	?	-92.8%	-106.6%	22.2	-88.4%	18.3%
COc1ccc(/C=N/N=C2/SCC(=O)N2Cc2ccccc2)cc1	4.1%	10.0%	?	4.2	-16.7%	-3.5%
CN(CCc1nc2ccc(Cl)cc2[nH]1)Cc1nc(CC2CC2)no1	-23.9%	-15.3%	?	23.3	?	2.1%
CCc1ccc(NS(=O)(=O)c2ccc3[nH]cc(C(=O)NCCCOC(C)C)c(=O)c3c2)cc1	16.4%	-3.7%	?	·	?	·
O=C(Nc1cccc(-c2nc3ccccc3[nH]2)c1)c1cccc(NC(=O)c2ccco2)c1	?	-110.7%	18.4µM*	-94.5*	16.4µM*	5.7%
COc1cccc(/C=N/NC(N)=S)c1OCc1ccccc1Cl	-14.5%	8.3%	4.11µM*	-14.3	2.91µM*	0.0%
O=C(CCn1nc(-c2ccc(Cl)cc2)c2ccccc2c1=O)Nc1ccc(OC(F)(F)F)cc1	0.1%	-0.9%	?	·	-24.3%	·
CNC(=S)N/N=C/c1cc(Br)c(OCc2ccncc2)c(OC)c1	-10.5%	-1.5%	?	-1.7	?	-5.3%
SMILES	TGFb SMAD3 inh	HepG2 viability	TDP1 cell noCPT	IL1B secr inh	DT40 TDP1 CPT	S-ASM inh
O=c1cc(-c2cccc(Br)c2)nc(-c2ccccc2F)o1	-19.1%	-11.9%	18.4µM*	11.0	25.9µM*	3.8%
COc1cc(C2(c3ccc(O)c(OC)c3)C(=O)Nc3c(C)cc(Br)cc32)ccc1O	?	2.3%	0.1%	-102.2*	1.7%	-7.6%
O=C(CCc1nc(-c2ccccc2)no1)NC1CCCCC1	-1.2%	-19.2%	-17.0%	24.6	-26.1%	-2.0%
COc1cc(/C=N/N(C)C)cc(Br)c1O	-0.7%	4.4%	0.8%	-3.9	-1.5%	1.2%
O=C(c1ccc(CNS(=O)(=O)c2ccc(Br)cc2)cc1)N1CCCCC1	-15.2%	-6.1%	?	21.2	?	-0.2%
COc1ccc(CN2CCCC(CO)(Cc3cccc(Cl)c3)C2)cc1OC (stereo unspecified)	-27.4%	-47.8%	20.6µM*	-9.0	-28.8%	2.3%
COc1ccc(NS(=O)(=O)c2ccc(N3CCCCC3)c(NC(=O)C(C)NC(N)=O)c2)cc1 (stereo unspecified)	-6.2%	-1.1%	?	-8.3	?	0.5%
Cc1nc2cc(NCc3nc4ccccc4n3Cc3ccccc3)ccc2n1C	?	-43.5%	?	-82.7*	23.1µM*	-2.9%
COc1cccc(NC(=O)CCc2nnc3n(Cc4ccccc4Cl)c(=O)c4ccccc4n23)c1	?	-5.7%	?	·	16.4µM*	·
O=C(N/N=C/c1cccs1)c1cc(C2CC2)nc2ccccc12	-12.7%	-33.9%	2.91µM*	57.9	3.66µM*	3.0%
O=C1c2ccccc2C(=O)N1CC1CO1 (stereo unspecified)	0.0%	0.8%	9.5%	-7.7	16.4%	4.2%
CC1=C(C(=O)N(C(C)C)C(C)C)CC(CC(=O)NCc2ccco2)C(=O)N1Cc1ccc(C(C)(C)C)cc1 (stereo unspecified)	17.8µM*	-31.8%	16.4µM*	-23.1	20.6µM*	·
